# Measured values as given in PubChem BioAssay (NCI).
# About 83,000 compounds went through this panel and 20% of them were active in at least one assay; those are over-represented in the sample as a whole.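 Values shown are percent growth following 48 h exposure of cells in 96-well plates to a single concentration of compound; below 10 was considered active.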 Active and inactive are the calls of the source.
# Test system: BT-549 breast
# Assay: NCI-60 one-dose screen, 48 h (100 = growth as untreated, 0 = no growth, -100 = all killed)
# Conditions: 10 µM unless noted
row,SMILES,growth
1,COc1ccc(OC)c2c1[nH]c(=O)c1c3ccccc3cn21,-11.6% (active)
2,CC1=CC(=O)C(C(C)=Nc2ccccc2Cl)C(=O)O1 (centres undefined),121% (inactive)
3,COc1ccc(C(=O)/C=C/c2c(Cl)nc3c(c(C)nn3-c3ccccc3)c2-c2ccc(Br)cc2)cc1,97.5% (inactive)
4,Cc1c(C(N)=O)sc2c1c(=O)n(Cc1ccccc1)c1nnc(SCC(=O)Nc3ccc(Cl)cc3)n21,67.7% (inactive)
5,Clc1nc(Cl)c2ncn(-c3ccccc3)c2n1,86.2% (inactive)
6,C[N+]1(CCc2ccccc2)CCC(CCC2CC[N+](C)(CCc3ccccc3)CC2)CC1 (centres undefined),106% (inactive)
7,O[C@@H]1Cc2ccc3ccccc3c2N[C@H](c2ccoc2)C1,106% (inactive)
8,c1cnc2ccc3ncccc3c2c1,108% (inactive)
9,CCCCOc1ccc(C(C)(C)c2ccc(OCCCC)cc2)cc1,106% (inactive)
10,c1ccc(-n2nnnc2-c2cccc3ccccc23)cc1,29.5% (inactive)
11,CCCCCCCC/C=C/CCCCCCCC1=NC(C)(C)CN1CCO,78.1% (inactive)
12,CC[N+](CC)(CCOCCOCC[N+](CC)(CC)Cc1ccc([N+](=O)[O-])cc1)Cc1ccc([N+](=O)[O-])cc1,107% (inactive)
13,O=C(Nc1ncc([N+](=O)[O-])s1)c1cccc([N+](=O)[O-])c1,35.8% (inactive)
14,CC(=O)Oc1c(C)c(OC(C)=O)c2c(c1C(C)=O)OC1CC(=O)C(C(C)=O)=C(O)C21C (centres undefined),90.4% (inactive)
15,COc1cc(Oc2cc(-c3cccnc3)ccc2NC(=O)Nc2ccc(F)cc2F)cc(OC)c1OC,103% (inactive)
16,C=C1CC[C@@H]2[C@](C)(COC(C)=O)[C@H](OC(C)=O)CC[C@@]2(C)[C@@H]1CC(Nc1ccc(S(=O)(=O)Nc2cc(C)on2)cc1)C1=CCOC1=O (some centres undefined),27.2% (inactive)
17,O=C(/C=C/c1ccccc1)CC(c1ccccc1)N1CCOCC1 (centres undefined),-79.4% (active)
18,CC[N+](C)(CC)CCCC(C)Nc1ccnc2cc(Cl)ccc12 (centres undefined),117% (inactive)
19,CN(CC(=O)N(Cc1ccc(C2CCCCC2)cc1)c1ccc(C(=O)O)cc1)S(=O)(=O)c1c(F)c(F)c(F)c(F)c1F,75.4% (inactive)

row,SMILES,growth
1,O=C1c2nsnc2C(=O)c2c(F)c(F)c(F)c(F)c21,-96.7% (active)
2,O=C(C(Br)Br)C(Br)C(Br)c1ccccc1 (centres undefined),95.8% (inactive)
3,CC/C(=C\c1ccc(N(C)C)cc1)c1nc2ccccc2c(=O)[nH]1,60.3% (inactive)
4,COc1cc(-c2cc(C(=O)Nc3nc4ccccc4s3)nc3cc(-c4ccccc4)nn23)cc(OC)c1OC,59.6% (inactive)
5,O=C(c1ccccc1)c1ccccc1Cl,85.8% (inactive)
6,O=C(CSc1nc2c(n1Nc1ccccc1)-c1ccccc1SC2)Nc1nc(-c2ccc(Cl)cc2)cs1,93.9% (inactive)
7,O=c1[nH]c(Cl)nc2c1cnn2-c1ccccc1,52.9% (inactive)
8,CCn1c2ccccc2c2ccc(C(C)=O)cc21,96.9% (inactive)
9,COc1cccc(CCC2C(=O)CCCC2=O)c1,109% (inactive)
10,COc1ccc2c(c1)C(=O)/C(=C/c1cccc(OCC(=O)c3ccccc3)c1)CC2,39.2% (inactive)
11,COc1ccc2c(c1)nc(N)c1c3cc(C)c(C)cc3cn21,94.5% (inactive)
12,CCCCCCCCCCCCCCCCN=C(CC(=O)O)C(=O)O,101% (inactive)
13,COc1ccccc1[C@H]1c2[nH]c3ccccc3c2C[C@H]2C(=O)N(CCCCCCC(=O)NO)CC(=O)N12,67.8% (inactive)
14,COc1ccc(-c2cn(-c3ccccc3)c(-c3ccccc3)n2)cc1OC,15% (inactive)
15,Cc1ccc(C(=O)Nc2ccc(Cl)cc2C(=O)NCc2ccccc2)cc1,103% (inactive)
16,CCN1C2=C(SC(=S)C1=C1SC(C(=O)OC)=C(C(=O)OC)S1)SC(=Nc1ccc(OC)cc1)C2=O,-80.5% (active)
17,CCOc1cccc(C2CC(=O)Nc3cc4c(cc32)OCO4)c1 (centres undefined),82.4% (inactive)
18,COc1ccc(C2CC(c3ccc(OC)c(OC)c3)=NN2C(=O)c2cc(OC)c(OC)c(OC)c2)cc1 (centres undefined),27.6% (inactive)

# Test system: MDA-MB-435 melanoma
# Assay: as above
# Conditions: 10 µM unless noted
row,SMILES,growth
1,COc1ccc(OC)c2c1[nH]c(=O)c1c3ccccc3cn21,-97.9% (active)
2,CC1=CC(=O)C(C(C)=Nc2ccccc2Cl)C(=O)O1 (centres undefined),111% (inactive)
3,COc1ccc(C(=O)/C=C/c2c(Cl)nc3c(c(C)nn3-c3ccccc3)c2-c2ccc(Br)cc2)cc1,107% (inactive)
4,Cc1c(C(N)=O)sc2c1c(=O)n(Cc1ccccc1)c1nnc(SCC(=O)Nc3ccc(Cl)cc3)n21,40.7% (inactive)
5,Clc1nc(Cl)c2ncn(-c3ccccc3)c2n1,64.5% (inactive)
6,C[N+]1(CCc2ccccc2)CCC(CCC2CC[N+](C)(CCc3ccccc3)CC2)CC1 (centres undefined),104% (inactive)
7,O[C@@H]1Cc2ccc3ccccc3c2N[C@H](c2ccoc2)C1,107% (inactive)
8,c1cnc2ccc3ncccc3c2c1,129% (inactive)
9,CCCCOc1ccc(C(C)(C)c2ccc(OCCCC)cc2)cc1,117% (inactive)
10,c1ccc(-n2nnnc2-c2cccc3ccccc23)cc1,-10.5% (active)
11,CCCCCCCC/C=C/CCCCCCCC1=NC(C)(C)CN1CCO,-31.9% (active)
12,CC[N+](CC)(CCOCCOCC[N+](CC)(CC)Cc1ccc([N+](=O)[O-])cc1)Cc1ccc([N+](=O)[O-])cc1,104% (inactive)
13,O=C(Nc1ncc([N+](=O)[O-])s1)c1cccc([N+](=O)[O-])c1,31.4% (inactive)
14,CC(=O)Oc1c(C)c(OC(C)=O)c2c(c1C(C)=O)OC1CC(=O)C(C(C)=O)=C(O)C21C (centres undefined),105% (inactive)
15,COc1cc(Oc2cc(-c3cccnc3)ccc2NC(=O)Nc2ccc(F)cc2F)cc(OC)c1OC,109% (inactive)
16,C=C1CC[C@@H]2[C@](C)(COC(C)=O)[C@H](OC(C)=O)CC[C@@]2(C)[C@@H]1CC(Nc1ccc(S(=O)(=O)Nc2cc(C)on2)cc1)C1=CCOC1=O (some centres undefined),35% (inactive)
17,O=C(/C=C/c1ccccc1)CC(c1ccccc1)N1CCOCC1 (centres undefined),11.8% (inactive)
18,CC[N+](C)(CC)CCCC(C)Nc1ccnc2cc(Cl)ccc12 (centres undefined),108% (inactive)
19,CN(CC(=O)N(Cc1ccc(C2CCCCC2)cc1)c1ccc(C(=O)O)cc1)S(=O)(=O)c1c(F)c(F)c(F)c(F)c1F,68.3% (inactive)

row,SMILES,growth
1,O=C1c2nsnc2C(=O)c2c(F)c(F)c(F)c(F)c21,-67.9% (active)
2,O=C(C(Br)Br)C(Br)C(Br)c1ccccc1 (centres undefined),82.3% (inactive)
3,CC/C(=C\c1ccc(N(C)C)cc1)c1nc2ccccc2c(=O)[nH]1,108% (inactive)
4,COc1cc(-c2cc(C(=O)Nc3nc4ccccc4s3)nc3cc(-c4ccccc4)nn23)cc(OC)c1OC,31% (inactive)
5,O=C(c1ccccc1)c1ccccc1Cl,102% (inactive)
6,O=C(CSc1nc2c(n1Nc1ccccc1)-c1ccccc1SC2)Nc1nc(-c2ccc(Cl)cc2)cs1,61% (inactive)
7,O=c1[nH]c(Cl)nc2c1cnn2-c1ccccc1,52.4% (inactive)
8,CCn1c2ccccc2c2ccc(C(C)=O)cc21,104% (inactive)
9,COc1cccc(CCC2C(=O)CCCC2=O)c1,119% (inactive)
10,COc1ccc2c(c1)C(=O)/C(=C/c1cccc(OCC(=O)c3ccccc3)c1)CC2,41.1% (inactive)
11,COc1ccc2c(c1)nc(N)c1c3cc(C)c(C)cc3cn21,-18% (active)
12,CCCCCCCCCCCCCCCCN=C(CC(=O)O)C(=O)O,96.7% (inactive)
13,COc1ccccc1[C@H]1c2[nH]c3ccccc3c2C[C@H]2C(=O)N(CCCCCCC(=O)NO)CC(=O)N12,45.4% (inactive)
14,COc1ccc(-c2cn(-c3ccccc3)c(-c3ccccc3)n2)cc1OC,35.7% (inactive)
15,Cc1ccc(C(=O)Nc2ccc(Cl)cc2C(=O)NCc2ccccc2)cc1,2.07% (active)
16,CCN1C2=C(SC(=S)C1=C1SC(C(=O)OC)=C(C(=O)OC)S1)SC(=Nc1ccc(OC)cc1)C2=O,-40.3% (active)
17,CCOc1cccc(C2CC(=O)Nc3cc4c(cc32)OCO4)c1 (centres undefined),29.2% (inactive)
18,COc1ccc(C2CC(c3ccc(OC)c(OC)c3)=NN2C(=O)c2cc(OC)c(OC)c(OC)c2)cc1 (centres undefined),-26.6% (active)
